This is an account of results in PubChem BioAssay (NCI).

The structures appear in SMILES notation. Several values for one entry are separate records, joined by “and”; a condition that tells them apart may be missing. Equal entries are not always repeated. The panel holds about 83,000 compounds, 20% with a hit somewhere; the sample as a whole holds those more often.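 Cell lines were cultured in 96-well plates, exposed to a single compound concentration, and assessed for percent growth 48 hours later.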 Activity calls are given as the source filed them. The calls were made as follows: active = growth percent below 10; inactive = the rest.

Some test systems named below: NCI-H23 lung; NCI-H226 lung; NCI-H322M lung; HOP-62 NSCLC; NCI-H460 lung; HOP-92 NSCLC; NCI-H522 lung; A549/ATCC NSCLC; 786-0 renal; COLO 205 colon; DU-145 prostate; K-562 leukemia; MALME-3M melanoma; MDA-MB-231 breast; RXF 393 renal; SF-268 CNS; SF-295 CNS; SF-539 CNS; UACC-257 melanoma; M14 melanoma.
Holding throughout (test): NCI-60 one-dose screen, 48 h (100 = growth as untreated, 0 = no growth, -100 = all killed)
Settings in all cases: 10 µM

With `COc1cc(/C=C\[N+](=O)[O-])ccc1O`, the growth was 83.1% (inactive) and 77.3% (inactive) with NCI-H23 lung; 91.2% (inactive) and 98.3% (inactive) with NCI-H226 lung; 85.7% (inactive) with NCI-H322M lung; 99.8% (inactive) and 101% (inactive) in the test on HOP-62 NSCLC; 96.6% (inactive) and 94% (inactive) in the test on NCI-H460 lung; 73.2% (inactive) and 102% (inactive) in the test on HOP-92 NSCLC. Moreover, the growth was -37.6% (active) and 87.2% (inactive) in the test on NCI-H522 lung; 89.2% (inactive) and 76.1% (inactive) with A549/ATCC NSCLC; 43.2% (inactive) and 90.8% (inactive) in the test on 786-0 renal; 73.6% (inactive) and 104% (inactive) in the test on COLO 205 colon; 27.4% (inactive) and 61.2% (inactive) in the test with DU-145 prostate; 26.5% (inactive) and 48.1% (inactive) in the test with K-562 leukemia. Further, the growth was 50.4% (inactive) and 96.4% (inactive) in the test with MALME-3M melanoma; 91.6% (inactive) and 83.6% (inactive) with MDA-MB-231 breast; 23.2% (inactive) and 56% (inactive) with RXF 393 renal; 75.5% (inactive) and 87.6% (inactive) with SF-268 CNS; 110% (inactive) and 104% (inactive) in the test with SF-295 CNS; 70.5% (inactive) and 83.2% (inactive) in the test on SF-539 CNS. Further, the growth is 61.2% (inactive) and 90.5% (inactive) in the test on UACC-257 melanoma; 71.3% (inactive) and 52.1% (inactive) in the test on M14 melanoma.
As to `COC(C(=O)C(O)C(C)O)C1Cc2cc3cc(OC4CC(OC(C)=O)C(OC5CC(O)C(OC)C(C)O5)C(C)O4)cc(O)c3c(O)c2C(=O)C1OC1CC(OC2CC(OC3CC(C)(O)C(OC(=O)C(C)C)C(C)O3)C(O)C(C)O2)C(O)C(C)O1` (stereo not drawn), the growth in the test on NCI-H23 lung is 8.85% (active); with NCI-H226 lung it was -12.6% (active); with NCI-H322M lung, 7.22% (active); with HOP-62 NSCLC, -5.14% (active); with NCI-H460 lung, -10.2% (active); in the test on HOP-92 NSCLC it was -16.5% (active). Further, the growth was -60.9% (active) in the test on NCI-H522 lung; -39.3% (active) with A549/ATCC NSCLC; 0.268% (active) in the test on 786-0 renal; -83.5% (active) in the test on COLO 205 colon; -32.2% (active) with DU-145 prostate; -68.4% (active) in the test with K-562 leukemia. Moreover, the growth is -89.1% (active) in the test on MALME-3M melanoma; -26.3% (active) in the test with MDA-MB-231 breast; -24.6% (active) with RXF 393 renal; 2.42% (active) with SF-268 CNS; -14.4% (active) with SF-295 CNS; -78.2% (active) in the test with SF-539 CNS. Also, in the test on UACC-257 melanoma, the growth was -19.1% (active).
Turning to `COc1cc([N+](=O)[O-])c2ncccc2c1[N+](=O)[O-]`, the growth in the test with NCI-H23 lung is 73.4% (inactive); in the test on NCI-H226 lung it was 77.1% (inactive); in the test on NCI-H322M lung, 103% (inactive); in the test with HOP-62 NSCLC, 105% (inactive); in the test on NCI-H460 lung, 87.3% (inactive); with HOP-92 NSCLC, 95.7% (inactive). Moreover, the growth was -47.9% (active) with NCI-H522 lung; 97.9% (inactive) in the test on A549/ATCC NSCLC; 77.7% (inactive) in the test on 786-0 renal; 86.1% (inactive) in the test with COLO 205 colon; 98.4% (inactive) in the test with DU-145 prostate; 29.4% (inactive) in the test with K-562 leukemia. Also, the growth with MALME-3M melanoma is 114% (inactive); with MDA-MB-231 breast, 78.2% (inactive); in the test on RXF 393 renal it was 59.4% (inactive); in the test with SF-268 CNS, 52.6% (inactive); in the test on SF-295 CNS, 94.3% (inactive); with SF-539 CNS it was 13% (inactive). The growth in the test on UACC-257 melanoma was 50.4% (inactive); in the test with M14 melanoma, 65.8% (inactive).
Take `[O-][n+]1ccccc1S`: the growth in the test with NCI-H23 lung is 73.5% (inactive); with NCI-H226 lung it was 95.8% (inactive); with NCI-H322M lung it was 64.1% (inactive); in the test on HOP-62 NSCLC, 58% (inactive); in the test with NCI-H460 lung it was 8.67% (active); in the test with HOP-92 NSCLC, 97.1% (inactive). In addition, the growth in the test on NCI-H522 lung is -34.7% (active); with A549/ATCC NSCLC it was 30.4% (inactive); with 786-0 renal, 46.3% (inactive); in the test with COLO 205 colon, 16.1% (inactive); in the test on DU-145 prostate it was 32.3% (inactive); in the test on K-562 leukemia, 31.2% (inactive). Besides, the growth was 110% (inactive) with MALME-3M melanoma; 58.7% (inactive) in the test with MDA-MB-231 breast; 46.9% (inactive) in the test on RXF 393 renal; 70.7% (inactive) in the test with SF-268 CNS; 44.4% (inactive) in the test with SF-295 CNS; 67.6% (inactive) with SF-539 CNS. Moreover, the growth in the test on UACC-257 melanoma was 23.9% (inactive).
Regarding `COc1cc2c(cc1OC)C13CCN4CC5=CCOC6CC(=O)N2C1C6C5CC43` (stereo not drawn), the growth in the test with NCI-H23 lung was 90% (inactive) and 100% (inactive); in the test with NCI-H226 lung it was 95.9% (inactive) and 95.7% (inactive); with NCI-H322M lung, 118% (inactive) and 144% (inactive); with HOP-62 NSCLC it was 120% (inactive) and 102% (inactive); in the test on NCI-H460 lung, 120% (inactive) and 83.2% (inactive); in the test with HOP-92 NSCLC, 87.4% (inactive). Moreover, the growth was 105% (inactive) and 99.1% (inactive) with NCI-H522 lung; 99.4% (inactive) with A549/ATCC NSCLC; 112% (inactive) and 99.6% (inactive) with 786-0 renal; 95.8% (inactive) and 89% (inactive) with COLO 205 colon; 123% (inactive) and 116% (inactive) in the test with DU-145 prostate; 124% (inactive) and 74.9% (inactive) in the test on K-562 leukemia. Besides, the growth with MALME-3M melanoma was 126% (inactive) and 103% (inactive); in the test with MDA-MB-231 breast, 111% (inactive) and 87.4% (inactive); in the test on RXF 393 renal, 127% (inactive); in the test with SF-268 CNS, 103% (inactive); in the test on SF-295 CNS, 105% (inactive) and 134% (inactive); with SF-539 CNS, 96.8% (inactive) and 80.2% (inactive). The growth was 104% (inactive) with UACC-257 melanoma; 107% (inactive) and 108% (inactive) in the test with M14 melanoma.
For `CC1CCC2(OC1)OC1C(O)C3C4CCC5CC(OC6OC(CO)C(OC7OC(CO)C(O)C(OC8OCC(O)C(O)C8O)C7OC7OC(CO)C(O)C(OC8OC(CO)C(O)C(O)C8O)C7O)C(O)C6O)C(O)CC5(C)C4CCC3(C)C1C2C` (stereo not drawn), the growth with NCI-H23 lung is -51.5% (active); with NCI-H226 lung it was -50.1% (active); with NCI-H322M lung, 13.2% (inactive); with HOP-62 NSCLC, -95.3% (active); with NCI-H460 lung it was 5.81% (active); in the test with HOP-92 NSCLC, -3.92% (active). Moreover, the growth with NCI-H522 lung was -71.4% (active); with A549/ATCC NSCLC, -40.2% (active); in the test on 786-0 renal it was -92% (active); in the test on COLO 205 colon, 22.7% (inactive); in the test on DU-145 prostate, -100% (active); with K-562 leukemia, -100% (active). The growth is 14.8% (inactive) with MALME-3M melanoma; -70.2% (active) in the test with MDA-MB-231 breast; -71.6% (active) in the test on RXF 393 renal; -39.7% (active) in the test with SF-268 CNS; -77.9% (active) with SF-295 CNS; -53.3% (active) in the test on SF-539 CNS. Further, the growth in the test with UACC-257 melanoma was -85.7% (active); with M14 melanoma, 62.9% (inactive).
